Twelve compounds from the supplement of paper PMC13380429 can be followed below.

In this test the test system is Vero E6 infected with SARS-CoV-2. The experiment in a line: SARS-CoV-2 infection rate relative to infected DMSO; higher = more infection, active = 60 or less. The settings on record: 24 h.
Take `CCOc1cn(-c2ccc(F)cc2C)nc1C(=O)Nc1ccc(Oc2ccnc3cc(OC)c(OC)cc23)c(F)c1` (10 µM): the SARS-CoV-2 infection rate was 110% (inactive). Under `CC1(C)S[C@@H]2[C@H](NC(=O)[C@H](N)c3ccc(O)cc3)C(=O)N2[C@H]1C(=O)O` [amoxicillin] (10 µM) stands 102% (inactive); under `O=C(O)CNC(=O)c1ccccc1` [hippuric-acid] (10 µM), 109% (inactive). Under `Cl/C(=C\n1cncn1)c1ccc(Cl)cc1Cl` [loreclezole] (10 µM) stands 102% (inactive); under `C=C(c1ccccc1OCc1cccc(Cl)c1)n1ccnc1` [croconazole] (10 µM), 104% (inactive). As to `COc1cc2c(cc1OC)-c1c/c(=N\c3c(C)cc(C)cc3C)n(C)c(=O)n1CC2` [trequinsin] (10 µM), the SARS-CoV-2 infection rate was 87.5% (inactive).

For `CCS(=O)(=O)N1CCN(c2ccc(Nc3ncc(C(N)=O)c(NC4CC4)n3)cc2)CC1` (10 µM), the SARS-CoV-2 infection rate is 123% (inactive).

As to `Cc1ccc(-c2ccc(F)cc2COc2ccc(CCC(=O)O)cc2)cc1` (10 µM), the SARS-CoV-2 infection rate is 100% (inactive). For `CCc1nc2c(C)nc(C)cc2n1-c1ccc(CCNC(=O)NS(=O)(=O)c2ccc(C)cc2)cc1` [grapiprant] (10 µM) the value was 93.5% (inactive); for `O=C1NCCc2[nH]c(-c3ccncc3)cc21` (0.833333 µM), 106% (inactive). Under `COc1ccc2nc3[nH]nc(C)c3c(NCCOCCO)c2c1` (10 µM) stands 111% (inactive); under `COC[C@H](C)Oc1cc(O[C@@H](C)Cc2ccccc2)cc(C(=O)Nc2ccc(C(=O)O)cn2)c1` (10 µM), 100% (inactive).
